“And” between values parts separate entries of the source, which are not always exact repeats. Equal entries are not always repeated. Among all 16,000 compounds or so, about 5,800 (36%) were called active. Another 23% or so got no clear call; they are omitted. Calls come from the whole dose curve; as a rule, active = well fitted curve in the direction sought with a large enough effect; inconclusive = small, poorly fitted or top-dose-only effect, or effect the other way; inactive = no such curve, though single readings can be large or run the other way. This is one part of the list.
target: Cytochrome P450 2C19 (Homo sapiens) (UniProt P33261); assay: Cytochrome panel assay with activity outcomes; conditions: recombinant CYP, pro-luciferin dealkylation, luminescence, p450-cyp2c19; series mostly up to 57.1 µM
Sequence (P33261 whole entry, looked up): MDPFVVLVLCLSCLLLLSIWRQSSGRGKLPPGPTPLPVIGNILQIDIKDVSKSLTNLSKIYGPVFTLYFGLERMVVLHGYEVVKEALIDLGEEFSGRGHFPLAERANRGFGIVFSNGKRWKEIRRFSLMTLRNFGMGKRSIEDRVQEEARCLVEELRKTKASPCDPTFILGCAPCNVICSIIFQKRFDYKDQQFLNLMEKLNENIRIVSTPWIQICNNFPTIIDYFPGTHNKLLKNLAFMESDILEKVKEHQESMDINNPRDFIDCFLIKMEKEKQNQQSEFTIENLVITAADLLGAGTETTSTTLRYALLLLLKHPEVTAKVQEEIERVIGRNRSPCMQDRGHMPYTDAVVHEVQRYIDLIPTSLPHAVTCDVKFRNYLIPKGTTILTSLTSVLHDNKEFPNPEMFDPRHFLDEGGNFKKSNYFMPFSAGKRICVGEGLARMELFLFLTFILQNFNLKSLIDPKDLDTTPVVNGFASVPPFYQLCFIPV
% is set by controls: 0 for no effect and ±100 for the full control effect.

AC50, inactive:
Cc1ccc(-n2ncc3c(=O)n(CC(=O)NCC4CCCO4)cnc32)cc1 (stereo not given)
COc1ccc(C(=O)NC2(C(F)(F)F)C(=O)Nc3c2c(=O)[nH]c(=O)n3CCc2ccc(OC)c(OC)c2)cc1 (stereo not given)
O=C(O)C[C@@H]1CCCc2ccccc2[C@H]1O
CCCCC(=O)Nc1cc(OCC)c(NC(=O)c2ccccc2[N+](=O)[O-])cc1OCC
O=C(O)c1cc(S(=O)(=O)N2CCCCC2)ccc1F
O=C(O)C1=CCNCC1
COc1ccc(NC(=O)CCNS(=O)(=O)c2ccc3c(c2)CCC(=O)N3)cc1
COc1cccc(-c2nccc(NCc3cnc(C)cn3)n2)c1
CC(C)NC(=O)N1CCCC2(CCN(C(=O)c3cc(C(F)(F)F)cc(C(F)(F)F)c3)CC2)C1
Cc1ncc(CO)c(CO)c1O
Cc1ccnc(N)c1
Cc1noc(C)c1-c1nc(NCc2cccs2)c2ccccc2n1
NC[C@@H]1O[C@H](O[C@@H]2[C@H](O[C@@H]3O[C@H](CO)[C@@H](COC[C@H]4O[C@@H](CN)[C@@H](O)[C@@H](O)[C@@H]4N)[C@@H]3O)[C@@H](O)[C@@H](N)C[C@H]2N)[C@@H](N)[C@H](O)[C@@H]1O
CC[C@H](C)[C@@H]1O[C@]2(CC[C@@H]1C)C[C@H]1C[C@H](CC=C(C)[C@@H](O[C@H]3C[C@H](OC)[C@H](O[C@H]4C[C@H](OC)[C@H](O)[C@H](C)O4)[C@H](C)O3)[C@@H](C)C=CC=C3CO[C@@H]4[C@@H](O)C(C)=C[C@H](C(=O)O1)[C@@]34O)O2
O=S(=O)(c1ccccc1)N1CCC2(CCN(c3ncccn3)CC2)CC1
Cc1ccc(C2/C(=C(/O)c3ccc(Cl)cc3)C(=O)C(=O)N2CC2CCCO2)o1 (stereo not given)
Cc1cnc(CNc2cc(-c3ccccc3Cl)ncn2)cn1
O=C(N/N=C/c1cccc(OC2CSC2)c1)c1ccccc1O
COc1c(O)cc2c(c1O)[C@@H]1O[C@@H](CO)[C@@H](O)[C@@H](O)[C@@H]1OC2=O
Cc1nnc(NS(=O)(=O)c2ccc(N)cc2)s1
CNCCC=C1c2ccccc2CCc2ccccc21
O=C(c1cnccn1)N1CCC2(CC1)CN(Cc1cc(C(F)(F)F)cc(C(F)(F)F)c1)C2
NC(N)=NC[C@@H]1COC2(CCCCC2)O1
Cc1cc(CC(=O)O)n(C)c1C(=O)c1ccc(Cl)cc1
N=C(N)SCCc1ccc(CCSC(=N)N)cc1
Cc1nc([N+](=O)[O-])c(N2CCN(C)CC2)n1Cc1ccccc1
N#Cc1cccc(NC(=O)N2CC[C@@]3(CCCN(C(=O)c4ccco4)C3)C2)c1
CCCCOc1cc(C[C@@H]2CNC(=O)N2)ccc1OC
CC(C)NC(=O)N1CCC2(CC1)CCN(C(=O)c1cc(C(F)(F)F)cc(C(F)(F)F)c1)CC2
CC(=O)c1cnc2cc(C)nn2c1C
CCCN(CCC)CCCNC(=O)CS(=O)Cc1nc(-c2ccc(OC)c(OC)c2)oc1C (stereo not given)
Fc1ccc(Nc2nc(-c3ccoc3)nc3ccccc23)cc1
COc1ccc(NC(=O)N2CCC3(CC2)CCN(C(=O)c2csnn2)CC3)cc1
C[C@H](NC(=O)Cn1cncn1)c1ccccc1

AC50, active:
Cc1ccc(C2C(=O)N(C3CCCC3)CC(=O)N2CC2COc3ccccc3O2)cc1 (stereo not given) 6.31 µM
COc1ccc(-c2cc3ccccc3n2CC(O)CNCCO)cc1 (stereo not given) 14.1 µM
COc1ccc2[nH]cc(CCNc3cc(-c4ccccc4C(F)(F)F)ncn3)c2c1 10 µM
O=C(CN1C(=O)NC2(CCCC2)C1=O)NCCC1=CCCCC1 14.1 µM
CC(C)C(O)(C#CCN1CCCC1)c1ccccc1 (stereo not given) 10 µM
COc1ccc(CNc2ncncc2-c2ccccc2OC)c(OC)c1 2 µM
C=C[C@@]1(C)CC(=O)[C@@]2(O)[C@@]3(C)[C@@H](O)CCC(C)(C)[C@@H]3[C@H](OC(=O)CCN(C)C)[C@H](OC(C)=O)[C@@]2(C)O1 0.251 µM
CCOC(=O)N1CCN(c2nc(-c3cccs3)cc(C(F)(F)F)n2)CC1 3.98 µM
O=C(Nc1cccn(Cc2c(Cl)cccc2Cl)c1=O)c1ccc(Cl)cc1Cl 0.794 µM
CCOC(=O)CSc1nnc(CSc2nc3sc4c(c3c(=O)[nH]2)CCCC4)n1-c1ccccc1 2.51 µM
COc1ccccc1-c1ccc2ncnc(NCc3ccccc3)c2c1 3.98 µM
CC(C)OC(=O)c1cc2c(ccn2C)n1CC(=O)N1CCC(Cc2ccccc2)CC1 14.1 µM
O=S(=O)(/N=C(\Sc1ccccc1)c1ccccc1)c1ccc(Cl)cc1 15.8 µM
Cc1ccc(C)c(CN2C(=O)C3CCCN3c3ccc(C#N)cc32)c1 (stereo not given) 3.16 µM
CNC(=S)N1CCN(c2ccccc2OC)CC1 7.08 µM
O=C(C1CCCN(S(=O)(=O)c2cccc3nsnc23)C1)N1CC=C(c2ccccc2)CC1 (stereo not given) 2.51 µM
COc1ccc(Oc2c(Cl)cnn(-c3ccccc3)c2=O)cc1 2.24 µM
O=C(NCc1ccc(Cl)cc1)c1ccc(Cl)cc1[N+](=O)[O-] 1.26 µM
Cc1cnc(CNc2ncnc3ccc(-c4ccccc4C)cc23)cn1 15.8 µM
c1ccc(SC(Sc2ccccc2)c2ccc3c(c2)OCO3)cc1 0.0316 µM
CCOc1ccc(NC(=S)N(Cc2ccc(N(C)C)cc2)Cc2ccco2)cc1 1.58 µM
CCOc1ccc(N2CC(C(=O)NCc3cccc(C)c3)CC2=O)cc1 (stereo not given) 7.94 µM
O=C1c2ccccc2CCC12N=NCC2c1ccc(Cl)cc1 (stereo not given) 0.562 µM
Cc1cc(C)c(S(=O)(=O)N2CCCCC2)c(C)c1N(C)S(=O)(=O)c1ccccc1 2.51 µM
Nc1ccc(Sc2cnn(-c3ccccc3)c(=O)c2Cl)cc1 0.1 µM
Cc1nn(Cc2c(F)c(F)c(F)c(F)c2F)c(C)c1NC(=O)c1cccc(COc2ccc(Cl)cc2)c1 14.1 µM
CCOC(=O)C1CCCN(C/C=C/c2ccccc2[N+](=O)[O-])C1 (stereo not given) 3.98 µM
CCC(NC(=O)c1ccccc1NC(=O)c1ccco1)C(=O)NC1CCCCC1 (stereo not given) 15.8 µM
O=C(COc1ccc2ccccc2c1Br)NNC(=O)Nc1ccccc1 3.55 µM
c1ccc(-c2nnc(SCc3nc4ccccc4[nH]3)n2Cc2ccco2)cc1 2.51 µM
Cc1ccc(-c2[nH]n3c(=O)c4c(nc3c2C)CCCC4)cc1 3.98 µM
CCn1c(SCc2nc3ccccc3[nH]2)nnc1-c1ccc(OC)cc1 2.51 µM
Cn1ncc2c(NCCc3ccccc3)nc(Cl)nc21 0.126 µM
N#Cc1c(-c2ccc3c(c2)OCO3)ccn2nc(-c3cccc(C(F)(F)F)c3)nc12 2.51 µM
O=C(c1ccco1)N1CCC[C@@]2(CCN(c3ccccc3)C2)C1 5.01 µM
CC(Oc1ccc(Cl)cc1)C(=O)/C=C/N(C)C (stereo not given) 7.94 µM
Fc1ccc(Cn2c(SCc3ccc(F)c(F)c3)nnc2C(F)(F)F)cc1 2.24 µM
CC(=O)c1cc(CC=C(C)C)c(O)cc1O 2.82 µM
COCCCNC(=O)C(=O)N/N=C/c1ccc(OCC(=O)Nc2cccc(Cl)c2C)c(OC)c1 31.6 µM
O=c1c2ccccc2c(-c2ccccc2)nn1-c1ccc(Cl)c(Cl)c1 2.51 µM
COc1ccc(OC)c2[nH]c(=O)c(CCNC(=O)c3ccc(S(=O)(=O)N4CCCC4)cc3)cc12 11.2 µM
COc1ccc(CNc2ncnc3ccc(-c4c(C)noc4C)cc23)c(OC)c1 10 µM
c1ccc2c(CSCCc3ccncc3)cccc2c1 0.0794 µM
CCCSc1nc(C)cc(C)c1S(=O)(=O)c1ccccc1C 2.24 µM
CCOC(=O)c1oc2ccccc2c1NC(=O)c1cc(OC)cc(OC)c1 25.1 µM
CC(C)Oc1ccc(C2CC(=O)NC3=C2C(=O)CCC3)cc1 (stereo not given) 22.4 µM

activity, negative = inhibition, inactive:
C[C@@H]1CCCC(CC(=O)O)(CC(=O)O)C1 9.85% [at 11.4 µM]
Nc1nccc(Nc2ccc(S(N)(=O)=O)cc2)n1 -11.8% [at 11.4 µM]
NS(=O)(=O)c1cc(C(=O)O)c(O)c2ccccc12 -24.4% [at 11.4 µM]
COc1cc(NCCC(=O)O)c2ncccc2c1 -14.2% [at 11.4 µM]
OCCCSCCO 18.7% [at 11.4 µM]
Cc1ccc(S(=O)(=O)O[C@@H]2[C@H]([C@@H]3COC(C)(C)O3)O[C@H]3OC(C)(C)O[C@@H]32)cc1 45.2% [at 11.4 µM]
N/N=C1/CC(=O)NC(=O)N1 -9.46% [at 11.4 µM]
NNC(=O)[C@@H](O)[C@H](O)[C@H](O)CO 16% [at 11.4 µM]
Nc1ncnc2c([C@@H]3O[C@@H](CO)[C@H](O)[C@@H]3O)nsc12 20.7% [at 11.4 µM]
Oc1ccc(Cl)cc1C=Nc1cnc2ccccc2c1 -4.43% [at 11.4 µM]
C=CC[C@@H]1C=C[C@H](O/N=C(\C)CCN2CCc3nc(-c4ccccc4)c(-c4ccccc4)cc3C2)[C@H](CO)O1 -25.6% [at 11.4 µM]
NS(=O)(=O)c1cc(Cl)c(Cl)c(S(N)(=O)=O)c1 26.8% [at 25.6 µM]
Cc1ccc(S(=O)(=O)N[C@H]2COC(=O)CC=C[C@@H](C)[C@H]3C=C[C@H](O)[C@@H](COC(=O)CC=C[C@H]2C)O3)cc1 14.2% [at 11.4 µM] and 5.29% [at 11.4 µM]
NC(N)=NC[C@@H]1CCCCCCN1 23.1% [at 11.4 µM]
CCCNC(=O)OC[C@@H]1O[C@H](CCO/N=C(\C)CCN2CCCc3nc(C)c(C)cc32)C=C[C@@H]1Oc1ccc(OC)cc1 -43.5% [at 11.4 µM]
